Most compounds without a hit are left out; they make up all but 1.8% or so of the library.
Myeloid diff MLP – myeloid differentiation induction; ER-HoxA9 myeloid progenitors, lysozyme-GFP differentiation, flow cytometry; calls only at 10 µM; actives 1% (n = 360,000);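 active = normalized GFP-positive differentiation at or above the plate's own cutoff, the solvent-only control mean plus 3 SD; inconclusive = no clear call, values can overlap the other calls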;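 also: cells exposed to compound for four days before flow analysis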
CIT2-GFP yeast – alters CIT2-GFP fluorescence in TOR pathway yeast screen; S. cerevisiae CIT2-GFP strain, flow cytometry, 3 h; 100 means same as DMSO wells; GFP response vs DMSO, % at 10 µM; actives 0.065% (n = 320,000);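 active = GFP response relative to DMSO above a set limit, near the screen mean plus 3 SD, cut at about 150% in these data; inconclusive = Fewer than 70 cells measured for a yeast strain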;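 also: ratio of well median GFP fluorescence to mean of DMSO wells on the plate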
LAP4 TOR yeast – yeast TOR pathway LAP4-GFP modulation; S. cerevisiae LAP4-GFP multiplex, flow cytometry GFP, 3 h; median GFP as percent of DMSO wells; GFP response vs DMSO, % at 10 µM; actives 0.34% (n = 320,000); AID 2023;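 active = GFP response vs DMSO above a set limit, about the screen mean plus 3 SD, cut at about 150% in these data; inconclusive = under 70 cell events counted for the yeast strain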
RPL19A-GFP yeast – alters RPL19A-GFP fluorescence in TOR pathway yeast screen; S. cerevisiae RPL19A-GFP strain, flow cytometry, 3 h; active compounds read low; percent response vs DMSO, % at 10 µM; actives 0.3% (n = 330,000); AID 2025;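 active = percent response vs DMSO below 50%; inconclusive = fewer than 70 events counted for the yeast strain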;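 also: median channel GFP fluorescence of the barcoded RPL19A-GFP strain; ratio of sample median GFP to plate DMSO average so 100% = DMSO; lower means less RPL19A-GFP as with rapamycin TOR inhibition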
MEP2-GFP yeast – yeast TOR pathway MEP2-GFP modulation; S. cerevisiae MEP2-GFP strain, flow cytometry GFP, 3 h; 100% = DMSO control level; GFP response vs DMSO, % at 10 µM; actives 0.51% (n = 330,000); AID 2016;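 active = GFP response versus DMSO above a set limit, roughly screen mean plus 3 SD, cut at about 180% in these data; inconclusive = fewer than 70 cells counted for a yeast strain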;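 also: median GFP fluorescence of the barcode-gated MEP2-GFP cells per well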
AGP1-GFP MLPCN – alters AGP1-GFP fluorescence in TOR pathway yeast screen | S. cerevisiae AGP1-GFP multiplex flow cytometry, 3 h; GFP as percent of DMSO wells | GFP response vs DMSO, % at 10 µM | actives 0.02% (n = 320,000);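 active = GFP response relative to DMSO above a set limit, near screen average plus 3 SD, cut at about 150% in these data; inconclusive = fewer than 70 cells counted for the yeast strain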;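 also: median GFP channel fluorescence of the gated AGP1 strain per well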
Active calls of the source: *; i = inactive; ? = inconclusive; · = no result shown; + = active, no number; [ ] = remark or other dose.

SMILES	Myeloid diff MLP	CIT2-GFP yeast	LAP4 TOR yeast	RPL19A-GFP yeast	MEP2-GFP yeast	AGP1-GFP MLPCN
CCN(c1cc(C)cc(C)c1)S(=O)(=O)c1nnc(NC(=O)C(C)(C)C)s1	i	?	73.9	97.2	646.9*[may fluoresce violet]	15.2
COc1ccc(-c2[nH]ncc2CN(CCO)Cc2cccs2)c(F)c1	i	117.7	129.4	101.8	198.5*	102.7
O=C(c1cc2nc(-c3ccc(F)cc3)cc(C(F)(F)F)n2n1)N1CCOCC1	i	?	81.4	59.9	235.7*[may fluoresce violet]	?
CCC(=O)Nc1cccc(NC(=S)NC(=O)c2ccc(Cl)cc2)c1	i	89.3	88.6	99.2	99.8	89.4
CCOc1ccc2nc(Cl)c(/C=C/C(=O)c3ccco3)cc2c1	i	?	100.5	37.4*[may fluoresce violet]	506.9*[may fluoresce violet]	·
Cc1cc(/C([O-])=C(/C(=S)Nc2ccc(F)cc2)[n+]2ccccc2)c(C)n1-c1ccc(F)cc1	i	92.8	103.6	96.4	100.9	104.3
O=C(CCS(=O)(=O)c1ccccc1)Nc1ccc(N2CCN(Cc3ccccc3)CC2)cc1	+	93.5	92.0	94.2	93.4	91.8
COC(C[C@H]1O[C@@H]1[C@H](O)COCc1ccccc1)OC	+	98.9	107.7	100.8	102.1	98.4
CCN(CC)C(=O)c1ccc(-c2cccs2)s1	i	51.5	183.9*	85.0	72.5	72.4
O=C(CCC(NC(=O)OCc1ccccc1)C(=O)OCC(=O)N1CCCCC1)OCC(=O)N1CCCCC1 (configuration not stated)	i	119.6	79.5	101.5	101.2	100.2
COc1ccc(CCNC(=O)CN(C)S(=O)(=O)c2cccs2)cc1	i	99.5	94.8	97.2	97.6	95.9
O=C(c1ccccc1NS(=O)(=O)c1cccc([N+](=O)[O-])c1)N1CCCC1	i	97.4	106.2	97.2	101.6	99.4
CCSc1ccc(-c2cccc([N+](=O)[O-])c2)nn1	i	86.8	104.4	95.5	96.6	98.2
COC(=O)c1ccccc1NC(=O)c1cc(-c2ccco2)on1	i	?	73.5	52.0	214.3*[may fluoresce violet]	?
O=C(N/N=C/c1ccc(Br)s1)c1ccco1	i	98.4	118.8	97.8	96.5	107.5
Cc1ccc(N(C(=O)c2ccco2)C(C(=O)NC2CCCC2)c2cccnc2)cc1C (configuration not stated)	i	102.0	99.8	102.7	112.0	105.3
O=C(Nc1ccc2c(c1)OCCO2)C(c1ccncc1)n1c(=O)c(-c2cc3ccccc3[nH]2)nc2ccccc21 (configuration not stated)	+	·	·	·	·	·
c1ccc(-c2csc3ncnc(NCC4COc5ccccc5O4)c23)cc1 (configuration not stated)	i	79.5	95.1	85.3	91.8	96.7
Cc1ccc(N2CC(C(=O)OCC(=O)Nc3cc(C)on3)CC2=O)c(C)c1 (configuration not stated)	+	96.8	93.2	98.8	104.9	73.7
CCOc1ccc(C(=O)O[C@H]2[C@H](Cc3ccccc3)NS(=O)(=O)[C@H]3C[C@@H]4C=C[C@]23O4)cc1	+	91.8	86.9	91.6	80.8	92.0
CC(C)C(C(=O)N1CCOCC1)N1C(=O)c2ccccc2C1=O (configuration not stated)	i	63.8	92.1	104.5	95.5	76.3
CC1CCCCN1S(=O)(=O)c1ccc(S(=O)(=O)N2CCN(C)CC2)cc1 (configuration not stated)	i	?	83.1	52.9	210.1*[may fluoresce violet]	?
CC(C)(CC(=O)O)CC(=O)Nc1ccccc1Oc1ccccc1	i	?	56.3	41.2*[may fluoresce violet]	249.0*[may fluoresce violet]	?
CCC(C(=O)Nc1c2c(nn1C(C)(C)C)CS(=O)(=O)C2)c1ccccc1 (configuration not stated)	i	102.8	101.1	95.2	94.7	107.8
Cc1sc2nc(COC(=O)c3ccc(N4CCCC4)c([N+](=O)[O-])c3)[nH]c(=O)c2c1C	+	94.4	114.5	102.2	111.4	103.2
SMILES	Myeloid diff MLP	CIT2-GFP yeast	LAP4 TOR yeast	RPL19A-GFP yeast	MEP2-GFP yeast	AGP1-GFP MLPCN
O=C(Nc1ccccc1Cl)NC1(C(=O)N2CCCC2)CCCCC1	i	?	106.0	32.5*[may fluoresce violet]	377.2*[may fluoresce violet]	?
O=C(Nc1ncccc1Cl)C(Sc1ccccc1)c1ccccc1 (configuration not stated)	i	97.0	93.5	99.4	101.8	104.7
CC1(C)OC2C(O1)[C@@H](CO)O[C@H]2n1cnc2c(N)ncnc21 (some centres not stated)	i	95.9	99.8	95.4	94.6	105.0
CC(C)c1nnc(SCC(=O)N2CCc3ccccc32)n1C	i	125.9	155.9*	107.9	166.2	·
O=C(Cn1sc2ccccc2c1=O)Nc1ccccc1	+	·	·	·	·	·
COC(=O)c1ccccc1NC(=O)c1cc(-c2cccs2)on1	i	98.1	107.2	97.3	98.2	97.1
O=C(NCCc1ccccc1F)c1cccc2cccnc12	+	100.5	110.7	99.2	104.5	93.0
Cc1ccc(C(=O)CC2SC(N)=NC2=O)cc1 (configuration not stated)	i	101.3	100.3	101.2	103.8	106.9
Cc1ccc(-n2c(SCC(=O)O)nc3sc4c(c3c2=O)CCCC4)cc1	i	98.3	100.7	98.5	99.8	101.0
COC(=O)c1c(N)n(-c2ccc(NC(C)=O)cc2)c2nc3ccccc3nc12	+	?	84.7	42.0*[may fluoresce violet]	365.1*[may fluoresce violet]	?
COc1ccc(CN2C(=O)CSCC2(C)C(=O)NCc2ccccc2)cc1OC (configuration not stated)	i	·	·	·	·	·
COC(=O)c1oc2ccc(OC)cc2c1N	+	99.3	101.0	97.2	101.4	95.4
O=C(Nc1ccc(-c2noc(COc3ccccc3Cl)n2)cc1)c1ccco1	+	102.4	97.2	96.3	103.5	98.6
CCCN1CCC(=O)N([C@H](CSc2ccccc2)Cc2ccccc2)CC1	i	62.9	120.0	90.8	89.3	71.9
O=S(=O)(NCC1CC1)c1cccc(S(=O)(=O)N2CCCC2)c1	+	93.8	91.0	96.5	97.7	96.2
C=CCSc1nc(N)c(C#N)c(-c2ccc(C)cc2)c1C#N	+	101.8	106.8	96.4	103.3	98.2
NS(=O)(=O)c1ccc(N/N=C/c2cn(-c3ccccc3)nc2-c2cccs2)c([N+](=O)[O-])c1	i	?	61.1	18.9*[may fluoresce violet]	221.1*[may fluoresce violet]	?
CCOC(=O)/C=C1/SCC(=O)N1Cc1ccc(Br)cc1	i	·	·	·	·	·
Cc1cnc(C(=O)OCC(=O)NC23CC4CC(CC(C4)C2)C3)cn1	i	98.0	92.4	93.7	91.6	93.4

Compound activity as filed in PubChem.
